Source: PubChem BioAssay AID1159580 (chemical genetic matrix, 2015)
About 2,000 (36%) of roughly 5,500 compounds were called active. Another 18% or so got no clear call; they are omitted. Rule as the data show it: active = normalized growth mostly below about 0.91 (no sharp cut-off); inconclusive = no clear call, values can overlap the other calls; inactive = mostly above about 0.92. The list shows a part of the results.

Experiment: chemical genetic growth profiling, strain panel (AID 1159580);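 also: tested at 20 µM; growth read once vehicle control cultures reached saturation at 30 °C; 1 = growth at the plate median or of vehicle wells; lower values mean less growth of the strain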
Conditions: S. cerevisiae deletion strains, growth OD

Measured: normalized growth

CC(=O)Oc1ccc(-c2cc(=O)c3c(OC(C)=O)cc(OC(C)=O)cc3o2)cc1
inactive: locus YAL021C, strain ccr4, stronger effect = lower value 0.975 | locus YAL026C, strain drs2, stronger effect = lower value 0.947 | locus YAL030W, strain snc1, stronger effect = lower value 0.975 | locus YBL061C, strain skt5, stronger effect = lower value 0.965 | locus YBR009C, strain hhf1, stronger effect = lower value 0.96 | locus YBR023C, strain chs3, stronger effect = lower value 0.951 | locus YBR171W, strain sec66, stronger effect = lower value 0.955 | locus YBR231C, strain swc5, stronger effect = lower value 0.968 | locus YBR279W, strain paf1, stronger effect = lower value 0.974 | locus YCL011C, strain gbp2, stronger effect = lower value 0.963 | locus YCL016C, strain dcc1, stronger effect = lower value 0.974 | locus YCL061C, strain MRC1, stronger effect = lower value 0.988 | locus YCL069W, strain vba3, stronger effect = lower value 0.964 | locus YCR088W, strain abp1, stronger effect = lower value 0.966 | locus YDL005C, strain med2, stronger effect = lower value 0.977 | locus YDL040C, strain nat1, stronger effect = lower value 0.966 | locus YDR001C, strain nth1, stronger effect = lower value 0.965 | locus YDR069C, strain doa4, stronger effect = lower value 0.95 | locus YDR137W, strain rgp1, stronger effect = lower value 1 | locus YDR159W, strain sac3, stronger effect = lower value 0.935 | locus YDR195W, strain ref2 0.942 | locus YDR297W, strain sur2, stronger effect = lower value 0.976 | locus YDR334W, strain swr1, stronger effect = lower value 0.958 | locus YDR335W, strain msn5, stronger effect = lower value 0.982 | locus YDR392W, strain spt3, stronger effect = lower value 0.906 | locus YEL003W, strain gim4, stronger effect = lower value 0.961 | locus YEL037C, strain rad23, stronger effect = lower value 0.952 | locus YEL061C, strain CIN8 (second series), stronger effect = lower value 0.958 | locus YER015W, strain faa2, stronger effect = lower value 0.984 | locus YER016W, strain bim1, stronger effect = lower value 0.976 | locus YER111C, strain swi4, stronger effect = lower value 0.953 | locus YER155C, strain BEM2 (second series), stronger effect = lower value 0.957 | locus YFR010W, strain ubp6, stronger effect = lower value 0.957 | locus YGL167C, strain pmr1, stronger effect = lower value 0.965 | locus YGL173C, strain kem1, stronger effect = lower value 0.983 | locus YGL227W, strain vid30, stronger effect = lower value 0.955 | locus YGL240W, strain doc1, stronger effect = lower value 0.962 | locus YGL253W, strain hxk2, stronger effect = lower value 0.973 | locus YHR013C, strain ard1, stronger effect = lower value 0.92 | locus YHR027C, strain rpn1, stronger effect = lower value 0.982 | locus YHR142W, strain chs7, stronger effect = lower value 0.973 | locus YJL092W, strain hpr5, stronger effect = lower value 0.982 | locus YJL095W, strain BCK1 (second series), stronger effect = lower value 0.988 | locus YJL115W, strain asf1, stronger effect = lower value 0.954 | locus YJL129C, strain trk1, stronger effect = lower value 0.95 | locus YJL154C, strain vps35, stronger effect = lower value 0.961 | locus YJL164C, strain tpk1, stronger effect = lower value 0.964 | locus YJL166W, strain qcr8, stronger effect = lower value 0.971 | locus YJL187C, strain SWE1, stronger effect = lower value 0.976 | locus YKL160W, strain elf1, stronger effect = lower value 1.01 | locus YKR026C, strain gcn3, stronger effect = lower value 0.949 | locus YKR091W, strain srl3, stronger effect = lower value 0.97 | locus YLL001W, strain dnm1, stronger effect = lower value 0.997 | locus YLL026W, stronger effect = lower value 0.973 | locus YLL041C, strain sdh2, stronger effect = lower value 0.98 | locus YLR027C, strain aat2, stronger effect = lower value 0.96 | locus YLR221C, strain rsa3, stronger effect = lower value 0.958 | locus YLR258W, strain gsy2, stronger effect = lower value 0.977 | locus YLR262C, strain YPT6 (second series), stronger effect = lower value 0.999 | locus YLR320W, strain mms22, stronger effect = lower value 0.958 | locus YLR342W, strain FKS1, stronger effect = lower value 0.968 | locus YLR357W, strain rsc2, stronger effect = lower value 0.902 | locus YLR370C, strain arc18, stronger effect = lower value 0.958 | locus YLR384C, strain iki3, stronger effect = lower value 0.966 | locus YML120C, strain ndi1, stronger effect = lower value 0.967 | locus YMR058W, strain fet3, stronger effect = lower value 0.965 | locus YMR125W, strain sto1, stronger effect = lower value 0.955 | locus YMR129W, stronger effect = lower value 0.967 | locus YMR205C, strain PFK2, stronger effect = lower value 0.941 | locus YMR231W, strain pep5, stronger effect = lower value 0.975 | locus YNL071W, strain lat1, stronger effect = lower value 0.967 | locus YNL209W, strain ssb2, stronger effect = lower value 0.979 | locus YNL248C, strain rpa49, stronger effect = lower value 0.979 | locus YNL322C, strain KRE1 (second series), stronger effect = lower value 0.95 | locus YNR049C, strain mso1, stronger effect = lower value 0.953 | locus YOR001W, strain rrp6, stronger effect = lower value 0.987 | locus YOR070C, strain gyp1, stronger effect = lower value 0.977 | locus YOR080W, strain dia2, stronger effect = lower value 0.961 | locus YOR083W, strain WHI5, stronger effect = lower value 1.02 | locus YOR106W, strain vam3, stronger effect = lower value 0.986 | locus YOR265W, strain rbl2, stronger effect = lower value 0.981 | locus YOR270C, strain vph1, stronger effect = lower value 0.899 | locus YOR290C, strain snf2, stronger effect = lower value 0.899 | locus YPL051W, strain arl3, stronger effect = lower value 1 | locus YPL078C, strain atp4, stronger effect = lower value 0.984 | locus YPL106C, strain sse1, stronger effect = lower value 0.946 | locus YPL240C, strain hsp82, stronger effect = lower value 0.987
